This note sets out measurements from PMC7862700, “An all-to-all approach to the identification of sequence-specific readers for epigenetic DNA modifications on cytosine”.

Test in all cases: DAPPL (digital affinity profiling via proximity ligation, sequencing); 10 mM Tris-HCl pH 7.5, 50 mM NaCl, 1 mM DTT, 4% glycerol, room temperature, 30 min; GST-TFs on glutathione beads, 16-mer random dsDNA library, 0.1% formaldehyde crosslink after washing; high values mean tight binding
Details in all cases: protein: recombinant; tags: N-terminal GST; dsDNA, one strand shown

One assay deals with T1, FLI1 (Homo sapiens, UniProt Q01543 1-452).
T1 sequence: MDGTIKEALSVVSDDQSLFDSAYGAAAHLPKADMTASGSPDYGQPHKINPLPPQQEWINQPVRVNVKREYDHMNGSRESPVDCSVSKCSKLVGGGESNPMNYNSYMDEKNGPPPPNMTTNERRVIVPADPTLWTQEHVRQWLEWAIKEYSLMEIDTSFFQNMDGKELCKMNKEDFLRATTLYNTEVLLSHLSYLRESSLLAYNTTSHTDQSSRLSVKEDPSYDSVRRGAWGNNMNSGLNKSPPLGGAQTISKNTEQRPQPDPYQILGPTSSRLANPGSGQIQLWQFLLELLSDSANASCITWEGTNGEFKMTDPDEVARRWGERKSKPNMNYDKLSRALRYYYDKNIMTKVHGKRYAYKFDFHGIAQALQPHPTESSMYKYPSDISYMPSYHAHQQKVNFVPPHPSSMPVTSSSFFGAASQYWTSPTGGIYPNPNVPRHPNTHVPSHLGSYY
In short, it runs like this:
(§1)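 After expression in yeast as GST fusions, human transcription factors were bound to glutathione beads, DNA-barcoded and mixed with a tag-only sample. The pools were incubated with 200 nmole of a 16-mer random double-stranded DNA library in Tris/NaCl/DTT/glycerol buffer (30 min, room temperature), washed and crosslinked with 0.1% formaldehyde. Proximity ligation with BsaI/T4 ligase ran for 1 h at 37 °C, before PCR amplification and sequencing on an Illumina NextSeq500. Binding signal is a hexamer's read frequency for a factor divided by its frequency for the tag-only sample.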

For the next assay, the target named is T2, GABPA (Homo sapiens, UniProt Q06546 1-454).
T2 sequence: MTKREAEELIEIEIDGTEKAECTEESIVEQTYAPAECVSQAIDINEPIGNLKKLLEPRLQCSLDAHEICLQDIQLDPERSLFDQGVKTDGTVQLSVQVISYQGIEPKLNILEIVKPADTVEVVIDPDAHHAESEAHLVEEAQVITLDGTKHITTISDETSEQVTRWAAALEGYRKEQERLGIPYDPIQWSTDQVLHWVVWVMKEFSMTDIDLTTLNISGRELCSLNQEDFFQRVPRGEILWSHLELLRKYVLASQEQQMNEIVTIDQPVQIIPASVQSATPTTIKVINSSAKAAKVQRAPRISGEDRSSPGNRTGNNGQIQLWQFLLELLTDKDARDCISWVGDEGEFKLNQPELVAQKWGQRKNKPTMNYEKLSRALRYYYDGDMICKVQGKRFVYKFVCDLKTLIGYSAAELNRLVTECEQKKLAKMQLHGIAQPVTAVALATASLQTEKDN
Put shortly: as §1

The next assay addresses T3, ERG (Homo sapiens, UniProt P11308 1-479).
T3 sequence: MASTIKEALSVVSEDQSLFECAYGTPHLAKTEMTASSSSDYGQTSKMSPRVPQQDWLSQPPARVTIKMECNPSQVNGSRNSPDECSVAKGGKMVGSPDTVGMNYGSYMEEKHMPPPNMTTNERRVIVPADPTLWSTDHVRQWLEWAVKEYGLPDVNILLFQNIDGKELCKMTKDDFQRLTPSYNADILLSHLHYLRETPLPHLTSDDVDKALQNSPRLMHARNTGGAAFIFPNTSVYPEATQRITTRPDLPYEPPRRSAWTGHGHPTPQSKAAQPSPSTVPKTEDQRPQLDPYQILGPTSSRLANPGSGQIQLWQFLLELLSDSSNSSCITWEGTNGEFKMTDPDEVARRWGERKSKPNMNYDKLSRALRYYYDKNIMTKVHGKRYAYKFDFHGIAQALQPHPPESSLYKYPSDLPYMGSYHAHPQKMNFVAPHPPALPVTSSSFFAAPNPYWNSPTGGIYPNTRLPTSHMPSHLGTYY
Put shortly: as §1

A further assay concerns the target ELF1 (Homo sapiens, UniProt P32519 1-619). In short, it runs like this:
as §1

The target in another assay is T4, EHF (Homo sapiens, UniProt Q9NZC4 1-300).
T4 sequence: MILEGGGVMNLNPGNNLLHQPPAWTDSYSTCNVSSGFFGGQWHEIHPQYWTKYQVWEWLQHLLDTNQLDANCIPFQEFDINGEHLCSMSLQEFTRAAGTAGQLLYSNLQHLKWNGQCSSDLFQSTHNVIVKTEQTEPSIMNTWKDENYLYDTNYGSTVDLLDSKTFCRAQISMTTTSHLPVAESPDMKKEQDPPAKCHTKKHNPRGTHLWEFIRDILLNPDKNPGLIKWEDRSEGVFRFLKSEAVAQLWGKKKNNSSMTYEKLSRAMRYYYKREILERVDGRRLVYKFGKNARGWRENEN
In short, it runs like this:
as §1

The target in the next assay is SPI1 (Homo sapiens, UniProt P17947 1-270). In short, it runs like this:
as §1

A further assay concerns the target SPIB (Homo sapiens, UniProt Q01892 1-262). Put shortly: as §1
The target in a further assay is T5, ELK3 (Homo sapiens, UniProt P41970 1-407).
T5 sequence: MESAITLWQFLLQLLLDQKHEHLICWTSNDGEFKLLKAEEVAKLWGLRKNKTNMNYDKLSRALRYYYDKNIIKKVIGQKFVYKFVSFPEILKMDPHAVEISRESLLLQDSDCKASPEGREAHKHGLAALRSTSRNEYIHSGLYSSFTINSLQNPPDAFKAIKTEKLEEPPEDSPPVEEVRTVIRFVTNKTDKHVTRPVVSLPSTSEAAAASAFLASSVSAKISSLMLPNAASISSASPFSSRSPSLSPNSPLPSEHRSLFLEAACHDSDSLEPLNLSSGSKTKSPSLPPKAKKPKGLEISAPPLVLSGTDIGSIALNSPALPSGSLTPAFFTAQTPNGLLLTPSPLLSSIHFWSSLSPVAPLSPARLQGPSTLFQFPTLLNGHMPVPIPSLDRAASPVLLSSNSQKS
In short, it runs like this: as §1

Another assay deals with T6, FEV (Homo sapiens, UniProt Q99581 1-238).
T6 sequence: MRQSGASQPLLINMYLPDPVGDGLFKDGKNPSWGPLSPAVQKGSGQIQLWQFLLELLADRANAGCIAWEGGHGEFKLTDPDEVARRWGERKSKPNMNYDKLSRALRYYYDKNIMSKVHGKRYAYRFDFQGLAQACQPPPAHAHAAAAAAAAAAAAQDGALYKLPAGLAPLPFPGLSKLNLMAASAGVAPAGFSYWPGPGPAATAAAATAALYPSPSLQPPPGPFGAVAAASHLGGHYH
Put shortly: as §1

A further assay concerns the target ETV5 (Homo sapiens, UniProt P41161 1-510). Put shortly:
as §1

Another assay concerns the target T7, SPIC (Homo sapiens, UniProt Q8N5J4 1-248).
T7 sequence: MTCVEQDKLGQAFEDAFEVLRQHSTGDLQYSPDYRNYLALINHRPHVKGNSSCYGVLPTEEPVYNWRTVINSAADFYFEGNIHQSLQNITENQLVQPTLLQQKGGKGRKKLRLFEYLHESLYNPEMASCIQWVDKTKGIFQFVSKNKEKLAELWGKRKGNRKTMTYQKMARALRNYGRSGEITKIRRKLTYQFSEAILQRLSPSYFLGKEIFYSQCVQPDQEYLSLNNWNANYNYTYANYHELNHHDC
In short, it runs like this:
as §1

A further assay deals with ELF4 (Homo sapiens, UniProt Q99607 1-663). In short, it runs like this:
as §1

In another assay the target is ETV1 (Homo sapiens, UniProt P50549 1-477). In short, it runs like this:
as §1

Another assay addresses T8, ERF (Homo sapiens, UniProt P50548 1-548).
T8 sequence: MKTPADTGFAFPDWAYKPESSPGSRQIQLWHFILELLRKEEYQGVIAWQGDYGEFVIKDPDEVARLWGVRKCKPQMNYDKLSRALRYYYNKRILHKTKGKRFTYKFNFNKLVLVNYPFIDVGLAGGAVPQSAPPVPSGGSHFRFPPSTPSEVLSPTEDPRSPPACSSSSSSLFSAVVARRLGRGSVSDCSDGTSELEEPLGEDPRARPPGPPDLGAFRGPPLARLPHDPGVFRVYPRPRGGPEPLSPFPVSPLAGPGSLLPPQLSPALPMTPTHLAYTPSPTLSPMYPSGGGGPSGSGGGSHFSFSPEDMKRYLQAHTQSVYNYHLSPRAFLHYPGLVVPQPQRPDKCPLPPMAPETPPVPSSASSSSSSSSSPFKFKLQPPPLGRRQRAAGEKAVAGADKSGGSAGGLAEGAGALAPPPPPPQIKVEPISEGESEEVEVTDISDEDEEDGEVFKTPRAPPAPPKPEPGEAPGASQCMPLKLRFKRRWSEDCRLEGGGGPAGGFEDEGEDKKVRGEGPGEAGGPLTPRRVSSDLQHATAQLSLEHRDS
In short, it runs like this: as §1

A further assay concerns the target T9, ETV3L (Homo sapiens, UniProt Q6ZN32 1-361).
T9 sequence: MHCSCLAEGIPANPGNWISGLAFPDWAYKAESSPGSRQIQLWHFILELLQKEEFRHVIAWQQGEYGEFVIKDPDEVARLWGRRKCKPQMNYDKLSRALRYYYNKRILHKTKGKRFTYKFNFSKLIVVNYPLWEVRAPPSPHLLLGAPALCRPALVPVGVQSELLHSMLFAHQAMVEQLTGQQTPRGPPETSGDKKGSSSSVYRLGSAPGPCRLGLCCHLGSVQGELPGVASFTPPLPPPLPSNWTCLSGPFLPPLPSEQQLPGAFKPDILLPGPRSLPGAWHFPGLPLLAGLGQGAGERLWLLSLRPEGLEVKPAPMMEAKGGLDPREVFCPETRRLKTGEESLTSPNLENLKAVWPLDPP
In short, it runs like this: as §1

A further assay deals with T10, ETS2 (Homo sapiens, UniProt P15036 1-469).
T10 sequence: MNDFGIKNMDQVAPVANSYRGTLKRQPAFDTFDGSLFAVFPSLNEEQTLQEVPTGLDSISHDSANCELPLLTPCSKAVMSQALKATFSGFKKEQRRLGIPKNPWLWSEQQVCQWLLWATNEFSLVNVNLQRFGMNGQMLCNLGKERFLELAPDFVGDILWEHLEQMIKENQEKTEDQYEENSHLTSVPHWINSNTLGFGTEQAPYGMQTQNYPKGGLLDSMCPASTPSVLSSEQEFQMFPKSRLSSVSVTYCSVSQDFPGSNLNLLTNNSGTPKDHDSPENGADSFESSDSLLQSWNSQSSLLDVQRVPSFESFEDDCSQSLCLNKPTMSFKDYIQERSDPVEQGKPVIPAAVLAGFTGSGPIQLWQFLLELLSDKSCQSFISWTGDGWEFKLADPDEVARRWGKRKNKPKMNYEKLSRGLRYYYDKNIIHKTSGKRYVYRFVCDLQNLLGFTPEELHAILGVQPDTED
Put shortly:
as §1

Another assay deals with T11, ELF5 (Homo sapiens, UniProt Q9UKW6-2 1-255).
T11 sequence: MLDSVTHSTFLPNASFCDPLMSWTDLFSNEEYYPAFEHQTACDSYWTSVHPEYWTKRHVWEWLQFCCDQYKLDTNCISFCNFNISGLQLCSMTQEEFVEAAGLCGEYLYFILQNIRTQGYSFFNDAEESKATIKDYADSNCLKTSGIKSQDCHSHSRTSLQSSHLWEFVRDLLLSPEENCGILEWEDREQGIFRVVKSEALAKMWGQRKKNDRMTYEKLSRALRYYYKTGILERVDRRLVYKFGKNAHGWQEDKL
In short, it runs like this: as §1

For the next assay, the target named is T12, ETV3 (Homo sapiens, UniProt P41162-2 1-143).
T12 sequence: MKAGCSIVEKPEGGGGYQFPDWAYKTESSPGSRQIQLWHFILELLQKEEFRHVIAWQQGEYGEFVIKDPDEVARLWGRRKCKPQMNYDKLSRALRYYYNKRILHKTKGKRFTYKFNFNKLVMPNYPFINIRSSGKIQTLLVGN
Put shortly: as §1

The target in another assay is ETV6 (Homo sapiens, UniProt P41212 1-452). In short, it runs like this: as §1
ETV6, sequence (P41212 whole entry): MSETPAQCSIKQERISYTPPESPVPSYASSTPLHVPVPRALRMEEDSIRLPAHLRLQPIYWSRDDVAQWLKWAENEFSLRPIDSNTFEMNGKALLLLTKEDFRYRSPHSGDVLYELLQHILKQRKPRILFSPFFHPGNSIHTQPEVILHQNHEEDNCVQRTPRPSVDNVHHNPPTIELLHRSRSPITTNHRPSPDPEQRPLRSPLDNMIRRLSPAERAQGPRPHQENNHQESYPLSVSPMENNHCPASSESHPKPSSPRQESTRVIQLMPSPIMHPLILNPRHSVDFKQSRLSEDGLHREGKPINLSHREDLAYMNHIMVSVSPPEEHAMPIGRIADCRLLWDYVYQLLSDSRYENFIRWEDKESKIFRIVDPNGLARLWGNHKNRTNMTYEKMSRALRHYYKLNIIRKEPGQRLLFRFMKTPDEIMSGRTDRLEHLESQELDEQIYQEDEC

ETV1, sequence (P50549 whole entry): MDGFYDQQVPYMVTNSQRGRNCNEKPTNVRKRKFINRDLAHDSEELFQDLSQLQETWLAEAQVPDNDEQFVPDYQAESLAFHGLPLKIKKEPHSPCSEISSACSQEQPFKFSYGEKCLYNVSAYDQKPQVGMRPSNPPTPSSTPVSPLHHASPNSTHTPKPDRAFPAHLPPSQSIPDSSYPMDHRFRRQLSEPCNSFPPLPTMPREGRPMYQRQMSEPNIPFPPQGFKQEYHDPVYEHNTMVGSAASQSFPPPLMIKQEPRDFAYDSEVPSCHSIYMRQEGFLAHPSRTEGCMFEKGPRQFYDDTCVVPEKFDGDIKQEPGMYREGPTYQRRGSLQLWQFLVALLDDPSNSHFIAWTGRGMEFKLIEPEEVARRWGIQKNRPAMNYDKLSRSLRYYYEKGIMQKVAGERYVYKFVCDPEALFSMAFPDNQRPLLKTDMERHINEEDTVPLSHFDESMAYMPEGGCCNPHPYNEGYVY
ELF1, sequence (P32519 whole entry): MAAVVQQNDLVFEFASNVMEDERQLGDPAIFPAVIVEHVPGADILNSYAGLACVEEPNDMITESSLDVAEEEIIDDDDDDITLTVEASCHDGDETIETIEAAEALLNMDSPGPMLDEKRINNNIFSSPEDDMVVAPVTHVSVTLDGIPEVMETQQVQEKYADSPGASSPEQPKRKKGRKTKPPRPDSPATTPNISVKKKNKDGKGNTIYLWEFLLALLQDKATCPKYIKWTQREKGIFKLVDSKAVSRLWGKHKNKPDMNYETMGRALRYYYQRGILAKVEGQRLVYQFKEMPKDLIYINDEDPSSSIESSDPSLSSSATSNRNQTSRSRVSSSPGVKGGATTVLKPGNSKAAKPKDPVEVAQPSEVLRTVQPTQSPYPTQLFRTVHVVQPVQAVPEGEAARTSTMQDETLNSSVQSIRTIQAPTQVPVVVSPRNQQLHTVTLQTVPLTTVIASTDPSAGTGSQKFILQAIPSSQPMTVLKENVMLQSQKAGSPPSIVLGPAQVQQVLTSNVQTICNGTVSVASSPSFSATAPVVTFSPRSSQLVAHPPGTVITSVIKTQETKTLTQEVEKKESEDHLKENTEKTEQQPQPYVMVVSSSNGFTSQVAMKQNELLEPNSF
ELF4, sequence (Q99607 whole entry): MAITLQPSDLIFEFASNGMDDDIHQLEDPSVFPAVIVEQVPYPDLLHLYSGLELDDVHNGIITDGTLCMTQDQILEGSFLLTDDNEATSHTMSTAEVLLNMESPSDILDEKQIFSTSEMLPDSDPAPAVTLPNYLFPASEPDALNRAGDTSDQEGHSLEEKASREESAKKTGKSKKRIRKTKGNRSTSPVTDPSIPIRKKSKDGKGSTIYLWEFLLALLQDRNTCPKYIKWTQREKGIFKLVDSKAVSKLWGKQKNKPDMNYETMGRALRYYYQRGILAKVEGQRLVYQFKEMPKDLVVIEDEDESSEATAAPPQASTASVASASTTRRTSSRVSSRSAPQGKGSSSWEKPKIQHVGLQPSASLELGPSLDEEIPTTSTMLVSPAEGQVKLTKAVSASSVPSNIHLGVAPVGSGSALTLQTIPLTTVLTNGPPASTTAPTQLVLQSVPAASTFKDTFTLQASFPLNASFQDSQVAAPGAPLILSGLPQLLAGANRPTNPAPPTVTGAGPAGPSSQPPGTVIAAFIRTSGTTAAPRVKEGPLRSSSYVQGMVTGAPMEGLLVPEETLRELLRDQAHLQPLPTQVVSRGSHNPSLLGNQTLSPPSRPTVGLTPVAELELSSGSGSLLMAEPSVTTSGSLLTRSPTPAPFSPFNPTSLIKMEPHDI
ETV5, sequence (P41161 whole entry): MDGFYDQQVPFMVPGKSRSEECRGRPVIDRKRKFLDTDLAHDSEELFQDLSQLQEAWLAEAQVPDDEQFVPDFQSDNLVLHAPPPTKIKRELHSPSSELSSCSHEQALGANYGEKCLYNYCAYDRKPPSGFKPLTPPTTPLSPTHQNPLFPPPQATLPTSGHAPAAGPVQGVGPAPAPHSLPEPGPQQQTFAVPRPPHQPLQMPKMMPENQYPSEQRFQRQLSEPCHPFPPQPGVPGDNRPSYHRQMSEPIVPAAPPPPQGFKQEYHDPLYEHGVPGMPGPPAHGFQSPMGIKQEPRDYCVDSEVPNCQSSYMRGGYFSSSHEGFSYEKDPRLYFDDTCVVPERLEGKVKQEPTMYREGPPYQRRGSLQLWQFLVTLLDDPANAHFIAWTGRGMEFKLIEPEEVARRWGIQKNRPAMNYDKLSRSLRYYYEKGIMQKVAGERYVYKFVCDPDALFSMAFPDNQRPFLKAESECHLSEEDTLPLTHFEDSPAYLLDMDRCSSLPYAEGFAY
SPIB, sequence (Q01892 whole entry): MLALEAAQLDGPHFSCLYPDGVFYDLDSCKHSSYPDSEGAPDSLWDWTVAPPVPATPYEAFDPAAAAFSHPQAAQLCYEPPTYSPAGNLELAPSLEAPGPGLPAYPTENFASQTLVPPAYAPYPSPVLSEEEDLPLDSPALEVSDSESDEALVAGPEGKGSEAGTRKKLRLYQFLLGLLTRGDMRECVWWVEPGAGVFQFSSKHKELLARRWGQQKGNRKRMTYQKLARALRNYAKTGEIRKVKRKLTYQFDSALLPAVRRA

As for ATACCG, the binding signal in the assay with FLI1 was 1.16 fold enrichment (6-mer frequency, TF over GST control); in the assay with GABPA, 1.02 fold enrichment (6-mer frequency, TF over GST control); with ERG, 1.16 fold enrichment (6-mer frequency, TF over GST control); in the assay with ELF1, 1.11 fold enrichment (6-mer frequency, TF over GST control); with EHF it was 1.12 fold enrichment (6-mer frequency, TF over GST control); with SPI1, 1.06 fold enrichment (6-mer frequency, TF over GST control). The binding signal in the assay with SPIB was 1.12 fold enrichment (6-mer frequency, TF over GST control); in the assay with ELK3 it was 1.15 fold enrichment (6-mer frequency, TF over GST control); with FEV it was 1.25 fold enrichment (6-mer frequency, TF over GST control); with ETV5 it was 1.1 fold enrichment (6-mer frequency, TF over GST control); with SPIC, 1.05 fold enrichment (6-mer frequency, TF over GST control); with ELF4, 1.12 fold enrichment (6-mer frequency, TF over GST control). The binding signal is 1.14 fold enrichment (6-mer frequency, TF over GST control) with ETV1; 1.08 fold enrichment (6-mer frequency, TF over GST control) with ERF; 1.1 fold enrichment (6-mer frequency, TF over GST control) in the assay with ETV3L; 1.11 fold enrichment (6-mer frequency, TF over GST control) with ETS2; 1.13 fold enrichment (6-mer frequency, TF over GST control) in the assay with ELF5; 1.2 fold enrichment (6-mer frequency, TF over GST control) in the assay with ETV3. Further, the binding signal with ETV6 is 1.09 fold enrichment (6-mer frequency, TF over GST control).
